# PubChem BioAssay (NCATS)
# Records with an inconclusive call do not appear. Active and inactive are the calls of the source. Calls come from the whole dose curve; as a rule, active = well fitted cell-killing curve with a large enough effect; inconclusive = small, poorly fitted or top-dose-only effect, or effect the other way; inactive = no such curve, though single readings can be large or run the other way.
# Assay: Quantitative High-Throughput drug screen in 47 multiple myeloma cell lines against the NCATS MIPE library collection: MMM1_PLB cell viability assay (AID 1918976); note: nearly all actives have a fitted effect of over 35% in size
# Details: MMM1 myeloma cells viability, CellTiter-Glo, 48 h; series mostly up to 45.8 µM
# In short: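 Cells were exposed to library compounds for 48 hours, after which ATP was measured by CellTiter-Glo. Signal was taken as median relative luminescence units.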
# Potency is the fitted concentration of half-maximal effect.
row,SMILES,Potency
1,CN(C)c1ccc(C2Nc3ccc4ccccc4c3C3=C2C(=O)CC(C)(C)C3)cc1Br (centres undefined),14.8 µM (active)
2,Clc1ccc(Nc2nnc(Cc3ccncc3)c3ccccc23)cc1,18.7 µM (active)
3,CCn1c(-c2nonc2N)nc2cnc(Oc3cccc(NC(=O)c4ccc(OCCN5CCOCC5)cc4)c3)cc21,10.5 µM (active)
4,O=C1CCCC2=C1C(c1[nH]ncc1Cl)N=C(Nc1nc3ccccc3o1)N2 (centres undefined),4.69 µM (active)
5,Cc1ccc(N(CC2=NCCN2)c2cccc(O)c2)cc1,2.96 µM (active)
6,Cn1cc(-c2ccc3nnc(C(F)(F)c4ccc5ncccc5c4)n3n2)cn1,5.9 µM (active)
7,NCCCC(N)(C(=O)O)C(F)F (centres undefined),0.526 µM (active)
8,COc1nc(-c2ccc3c(c2)OCO3)n(-c2ccc(NC(=O)CSc3ccccc3)cc2)n1,7.43 µM (active)
9,O=c1ncn2nc(Sc3ccc(F)cc3F)ccc2c1-c1c(Cl)cccc1Cl,20.9 µM (active)
10,CCc1cncnc1N1CCN(Cc2nc3ccc(C(F)(F)F)cc3[nH]2)CC1,16.6 µM (active)
11,Cc1ccc(NC(=O)c2cccc(C(C)(C)C#N)c2)cc1Nc1ccc2ncn(C)c(=O)c2c1,16.6 µM (active)
12,COc1cc2c(cc1OC)CN(CCc1ccc(NC(=O)c3cccc4c(=O)c5cccc(OC)c5[nH]c34)cc1)CC2,20.9 µM (active)
13,CC(C)(C)OC(=O)CN(Cc1ccc(Cl)cc1)Cc1ccc([N+](=O)[O-])s1,20.9 µM (active)
14,Cc1c(CCOc2ccc(C(=O)O)cc2)c2cc(Cl)ccc2n1C(c1ccccc1)c1ccccc1,14.8 µM (active)
